Most compounds without a hit are left out; they make up all but 6.6% or so of the library.
HepG2 viability: counter-screen for TGF-b inhibitors: cytotoxicity in HepG2 cells; HepG2 CAGA-GFP viability, ATP luminescence, 18 h; 410,000 tested, 0.76% active; Potency, µM (top dose mostly 46.1 µM), usual class: cytotoxic; AID 588856
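HepG2 CAGA-GFP cells (1000/well, DMEM with 1% FBS) received compound, then TGF-beta at 500 pg/mL final, and were incubated 18 hours at 37 degrees C. Viability was read by CellTiter-Glo luminescence. Media-only wells were set as complete cell-killing and DMSO as no toxicity.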
KB-3-1 tox: kills parental KB-3-1 adenocarcinoma cells; 400,000 tested, 1.4% active; KB-3-1 viability, CellTiter-Glo ATP luminescence, 72 h; Potency, µM (top dose mostly 46.1 µM), most hits filed as cytotoxic; note: nearly all actives have a fitted effect of over 60% in size
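Using CellTiter-Glo luminescence, growth of non-resistant KB-3-1 adenocarcinoma cells is assessed 72 h after pin-tool compound addition at 37 °C. Normalized responses across the concentration series yield fitted curves.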
KB-V1 MDR tox: KB-V1 MDR subline cytotoxicity. KB-V1 MDR cells viability, CellTiter-Glo, 72 h. Potency, µM (top dose mostly 46.1 µM), usual class: cytotoxic. 400,000 tested, 3.4% active; note: nearly all actives have a fitted effect of over 60% in size
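KB-V1, DMEM (no phenol red) + 10% FBS; cpd pin-transferred, titration series; 72 h, 37 degrees C; CellTiter-Glo, luminescence. Data normalized, curve-fit.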
HT1080-NT tox: kills 2HG-producing HT-1080-NT fibrosarcoma cells. HT-1080-NT fibrosarcoma viability, CellTiter-Glo ATP luminescence, 48 h. Potency, µM (doses to about 46.1 µM), most hits filed as cytotoxic. 360,000 tested, 1.6% active. AID 686970;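 note: NT is the 2HG producing partner of a matched IDH1 knockdown line; nearly all actives have a fitted effect of over 55% in size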
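HT-1080-NT; 750 cells/well; 5% FBS RPMI; 48 h compound, 37 degrees C; CellTiter-Glo luminescence; curve fitting and curve-class assignment.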
HT1080 IDH1KD tx: HT-1080 IDH1 knockdown cell toxicity (counter line) | HT-1080 IDH1 knockdown viability, ATP luminescence, 48 h | Potency, µM (top dose mostly 46.1 µM), most hits filed as cytotoxic | 360,000 tested, 2% active
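Viability of IDH1-knockdown HT-1080 fibrosarcoma cells was assessed by CellTiter-Glo after 48 h at 37 °C with titrated compound; concentration-effect curves were classified by fit quality and response size.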
TGFb SMAD3 inh: inhibitors of TGF-b signaling | 410,000 tested, 1.2% active | HepG2 CAGA-GFP TGF-b/SMAD3 reporter, GFP fluorescence, 18 h; TGF-beta stimulated, 500 pg/mL final | Potency, µM (titrated, usually from 46.1 µM), most hits filed as inhibitors | AID 588855; note: nearly all actives have a fitted effect of over 65% in size
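GFP signal (ex488/em500-530) from TGF-beta-stimulated HEPG2 CAGA-GFP cells, 500 pg/mL final, 18 h at 37 degrees C in DMEM plus 1% FBS, normalized to unstimulated and DMSO-stimulated controls.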
Of the large screens only hits and unclear results are named; the others gave an inactive call; ! = not confirmed by another sample. Calls come from the whole dose curve; as a rule, active = well fitted curve in the direction sought with a large enough effect; inconclusive = small, poorly fitted or top-dose-only effect, or another doubt; inactive = no such curve, though single readings can be large; an effect the other way counts as inactive or inconclusive.

CCc1ccc(-n2c(=O)c3ccc(C(=O)NCCc4ccccc4)cc3n(Cc3ccccc3C#N)c2=O)cc1	none (no result: HT1080-NT tox, HT1080 IDH1KD tx)
Fc1ccc2nncc(SCc3ccccc3Cl)c2c1	none
N#Cc1c(N)n(CCc2ccc(F)cc2)c2nc3ccccc3nc12	none
Cc1cc(Cl)ccc1OCC(=O)NCC(c1cccs1)N1CCOCC1 (centres undefined)	KB-3-1 tox inconclusive, KB-V1 MDR tox 7.3µM
Cc1ccc(OCC(=O)N(c2ccccn2)C2CCCCC2)c(C)c1	KB-V1 MDR tox 18µM, TGFb SMAD3 inh inconclusive
Cc1cccc(OCCCCc2c(C)n[nH]c2C)c1C	KB-3-1 tox inconclusive, KB-V1 MDR tox 16µM, HT1080-NT tox inconclusive, HT1080 IDH1KD tx inconclusive
O=C(COC(=O)c1ccccc1SCC(=O)NC1CCS(=O)(=O)C1)NC1CCS(=O)(=O)C1 (centres undefined)	none
Cc1cc(N2CCOCC2)nc2ccc(NC(=O)CCC(=O)N3CCN(c4cccc(C(F)(F)F)c4)CC3)cc12	KB-3-1 tox inconclusive, KB-V1 MDR tox inconclusive, HT1080-NT tox 23µM, HT1080 IDH1KD tx inconclusive, TGFb SMAD3 inh inconclusive
O=C(COc1cccc(Cl)c1)NCC(c1cccs1)N1CCOCC1 (centres undefined)	none
CCOC(=O)N1CCC(NC(=O)c2c(C)nn(-c3ccc(C)cc3)c2-n2cccc2)CC1	KB-3-1 tox inconclusive, KB-V1 MDR tox 7.3µM (no result: HT1080-NT tox, HT1080 IDH1KD tx)
O=C(Nc1ccc(S(=O)(=O)Nc2nccs2)cc1)c1cccc(N2C(=O)c3ccccc3C2=O)c1	none
O=C(/C=C/c1ccc(F)cc1)NC(=S)Nc1ccccc1C(=O)NC1CCCCC1	KB-V1 MDR tox 16µM
Cc1ccc(C(=O)N/N=C/c2cccc(OC(=O)/C=C/c3ccco3)c2)cn1	none
CCCC(=O)NC(c1ccc(N(C)C)cc1)c1c(O)ccc2ccccc12 (centres undefined)	KB-V1 MDR tox 15µM
Cn1nnnc1SCCNCc1ccc(OCc2ccc(Cl)cc2)cc1	HepG2 viability 6.3µM, KB-V1 MDR tox inconclusive, TGFb SMAD3 inh inconclusive (no result: HT1080-NT tox, HT1080 IDH1KD tx)
CCC1(O)CC2CN(CCc3c([nH]c4ccccc34)C(C(=O)OC)(c3cc4c(cc3OC)N(C=O)C3C(O)(C(=O)OC)C(OC(C)=O)C5(CC)C=CCN6CCC43C65)C2)C1 (centres undefined)	KB-3-1 tox 0.046µM, KB-V1 MDR tox 16µM, HT1080-NT tox 0.0058µM, HT1080 IDH1KD tx inconclusive, TGFb SMAD3 inh inconclusive
CCOC(=O)N1CCN(C(=O)COc2ccc3c(c2)C(=O)CC(C)(C)O3)CC1	KB-V1 MDR tox inconclusive, HT1080-NT tox inconclusive
CCc1ccc(NC(=O)N(C2CCCCC2)C(C)c2cccnc2)cc1 (centres undefined)	KB-V1 MDR tox 21µM
Cc1nnc(NCc2n[nH]c(=O)c3ccccc23)c2ccccc12	KB-3-1 tox inconclusive, HT1080-NT tox 15.8µM, HT1080 IDH1KD tx 11.2µM, TGFb SMAD3 inh inconclusive
O=C(NNc1c([N+](=O)[O-])cc(C(F)(F)F)cc1[N+](=O)[O-])c1ccco1	HT1080-NT tox 21µM, HT1080 IDH1KD tx inconclusive, TGFb SMAD3 inh inconclusive
COc1ccccc1NC(=O)c1cc2ccc(O)cc2o/c1=N\O	HT1080-NT tox inconclusive, HT1080 IDH1KD tx inconclusive
CCOc1ccc(CCNC(=O)c2cc3sc(CC)cc3n2C)cc1OCC	TGFb SMAD3 inh inconclusive (no result: KB-3-1 tox, KB-V1 MDR tox, HT1080-NT tox, HT1080 IDH1KD tx)
Cc1cc(C(=O)CN2C(=O)C(=O)N(Cc3ccccc3)C2=O)c(C)n1Cc1ccccc1	KB-V1 MDR tox 21µM
Cc1cc(C(N)=O)c2ccccc2n1	none
CC(=O)N1CCC2(CC1)CC(=O)c1cc(OCC(=O)NCc3ccco3)ccc1O2	none
Cc1ccc(S(=O)(=O)N2CCN(Cc3cc4c(cc3Br)OCCO4)CC2)cc1	KB-3-1 tox 3.7µM
OCCN(CCO)c1nc2ccccc2[nH]1	none
Cc1ccc(C2C=C(c3ccccc3OC(F)F)Nc3ncnn32)cc1 (centres undefined)	KB-3-1 tox inconclusive, KB-V1 MDR tox 21µM
COc1ccccc1/C=C/CN1CCCC(CO)(Cc2cccc(Cl)c2)C1 (centres undefined)	HT1080-NT tox 25.9µM, HT1080 IDH1KD tx 16.4µM, TGFb SMAD3 inh inconclusive
Cc1ccc2nc(SCC(=O)N3CCCc4ccccc43)nc(=O)n2c1	KB-V1 MDR tox 18µM
COc1ccc(-c2cnc3c(NC=O)cc(-c4ccc(S(C)(=O)=O)cc4)cn23)cc1OC	KB-3-1 tox inconclusive, HT1080-NT tox inconclusive, HT1080 IDH1KD tx inconclusive
CC(C)(C)OC(=O)N1CCC(c2c(C(=O)N3CCN(c4ccccc4F)CC3)cnn2-c2ccccc2Cl)CC1	TGFb SMAD3 inh inconclusive (no result: HT1080-NT tox, HT1080 IDH1KD tx)
Cc1cc(C)cc(C(=O)N2CC(=O)Nc3ccc(C)cc3C2c2ccccc2)c1 (centres undefined)	TGFb SMAD3 inh inconclusive (no result: HT1080-NT tox, HT1080 IDH1KD tx)
O=C(N/N=C/c1ccccc1[N+](=O)[O-])c1ccc(COc2ccccc2-c2ccccc2)cc1	KB-3-1 tox inconclusive, KB-V1 MDR tox 2.1µM
CCc1ccccc1NC(=S)N(Cc1ccco1)C(C)c1cccs1 (centres undefined)	none
COc1cc2c(cc1C(F)(F)F)N(C(=O)Nc1cc(F)cc(-c3cccnc3)c1)CC2	HT1080-NT tox 11µM, HT1080 IDH1KD tx inconclusive (no result: HepG2 viability, KB-3-1 tox, KB-V1 MDR tox, TGFb SMAD3 inh)
